Test [1] is described as follows: ATG_EGR_CIS: Attagene CIS-FACTORIAL HepG2 Assay for human Early Growth Response 1 (EGR1) (AID 2282938). The conditions noted are these: HepG2 Attagene CIS-FACTORIAL EGR reporter mRNA; actives raise or lower the signal. An outline of the steps: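 HepG2 cells transiently transfected with cis-element-driven multiplexed reporter units, dosed for 24 h. EGR1-element reporter mRNA quantified by RT-PCR, 6-FAM labelling, HpaI digestion and capillary electrophoresis; bidirectional fit versus DMSO.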

Test [2] is described as follows: ATG_M_19_CIS: Attagene CIS-FACTORIAL HepG2 Assay for M19 Transcription Factor (Internal Marker) (AID 2282939). The conditions noted are these: HepG2 Attagene CIS-FACTORIAL M19 internal marker reporter; actives raise or lower the signal. The essentials:
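Internal marker readout, fitted in both directions against DMSO, from HepG2 cells carrying transfected cis-element reporter constructs; RT-PCR and capillary electrophoresis of reporter mRNA after 24 h exposure.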

Test [3] in a line: ATG_ERE_CIS: Attagene CIS-FACTORIAL HepG2 Assay for Estrogen Response Element (ERE) (AID 2282940). The conditions noted are these: HepG2 ERE cis-reporter, Attagene RNA transcript; actives raise or lower the signal. The essentials: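 After 24 h compound treatment, RNA from transfected HepG2 cells was reverse-transcribed, reporter cDNA PCR-amplified, FAM-labelled, HpaI-cut and resolved by capillary electrophoresis. ERE-driven cis reporter transcripts reflect endogenous factors; gain or loss scored against DMSO.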

Test [4] is described as follows: ATG_Ets_CIS: Attagene CIS-FACTORIAL HepG2 Assay for human Erythroblast Transformation Specific (ETS) (AID 2282941). The conditions noted are these: HepG2 ETS cis-reporter transcription, actives raise or lower the signal. An outline of the steps:
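Human HepG2 hepatoma cells were transiently transfected with promoter-driven reporter constructs and treated for 24 hours. Reporter transcripts were quantified by RT-PCR with fluorescent primer extension; bidirectional curve fitting used DMSO as reference.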

For test [5], the target named is Hepatocyte nuclear factor 3-beta (Homo sapiens) (UniProt Q9Y261). Briefly: ATG_FoxA2_CIS: Attagene CIS-FACTORIAL HepG2 Assay for human Forkhead box A2 (FOXA2) (AID 2282942). The conditions noted are these: HepG2 cis-reporter transcription factor activity, 24 h; actives raise or lower the signal. An outline of the steps:
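HepG2 transiently transfected with a multiplexed cis-promoter reporter library read endogenous FOXA2 activity. After 24 h compound exposure, reporter mRNA was quantified by RT-PCR, HpaI digestion and capillary electrophoresis. Bidirectional fit against DMSO.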

The nature of test [6]: ATG_FoxO_CIS: Attagene CIS-FACTORIAL HepG2 Assay for human Forkhead box O (FoxO) (AID 2282943). The conditions noted are these: HepG2 Attagene cis-reporter, FoxO element, mRNA; actives raise or lower the signal. An outline of the steps:
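HepG2, transient MRTU transfection (cis element, endogenous TFs). Dose 24 h. TriZol RNA → oligo(dT) RT → PCR → 6-FAM primer extension → HpaI cut → CE. Gain/loss vs DMSO.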

Test [7] in a line: ATG_GATA_CIS: Attagene CIS-FACTORIAL HepG2 Assay for human GATA Binding Protein (AID 2282944). The conditions noted are these: HepG2 GATA cis-element reporter, Attagene multiplex mRNA; actives raise or lower the signal. The essentials:
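Reporter transcripts from a GATA cis-regulated unit, among multiplexed reporters in transfected HepG2 cells, were measured by RT-PCR with capillary electrophoresis after 24 h dosing. Induction or loss scored relative to DMSO.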

Test [8] is described as follows: ATG_GLI_CIS: Attagene CIS-FACTORIAL HepG2 Assay for human Zinc Finger Protein GLI1 (AID 2282945). The conditions noted are these: HepG2, Attagene cis-factorial reporter mRNA, GLI element; actives raise or lower the signal. The essentials: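 Bidirectional curve fits relative to DMSO, using reporter mRNA levels from RT-PCR plus capillary electrophoresis. Cells were HepG2 transiently carrying cis-regulated reporter constructs, harvested 24 h after dosing.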

Test [9] has as its target Bile acid receptor (Homo sapiens) (UniProt Q96RI1). Briefly: ATG_IR1_CIS: Attagene CIS-FACTORIAL HepG2 Assay for human Nuclear Receptor Subfamily 1 Group H Member 4 (NR1H4), IR1 submotif (AID 2282946). The conditions noted are these: IR1 reporter transcription, actives raise or lower the signal. An outline of the steps: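 Cells (human HepG2) carry transiently transfected cis-promoter reporter transcription units. Compounds are incubated 24 h, total RNA is reverse-transcribed and amplified, and labelled fragments are resolved by capillary electrophoresis. Curves use DMSO as baseline.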

Test [10] is described as follows: ATG_GRE_CIS: Attagene CIS-FACTORIAL HepG2 Assay for human Glucocorticoid Response Elements (GRE) (AID 2282947). The conditions noted are these: HepG2 GRE cis-reporter, Attagene multiplex mRNA; actives raise or lower the signal. The essentials: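 Transient MRTU transfection of human HepG2 liver cells; cis-regulated reporters report endogenous factors. 24 h dosing → RNA isolation → RT-PCR → 6-FAM primer extension → HpaI cut → CE fragment analysis. Bidirectional fit, DMSO negative control.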

Structures are written as SMILES. Activity calls are given as the source filed them. How the source made its calls: active means hit-call score of the fitted dose curve at least 0.9, where 1 is the maximum; inactive means score below 0.9.

Chain of Bile acid receptor (Homo sapiens) (Q96RI1 whole entry, looked up, the tested form may be a part): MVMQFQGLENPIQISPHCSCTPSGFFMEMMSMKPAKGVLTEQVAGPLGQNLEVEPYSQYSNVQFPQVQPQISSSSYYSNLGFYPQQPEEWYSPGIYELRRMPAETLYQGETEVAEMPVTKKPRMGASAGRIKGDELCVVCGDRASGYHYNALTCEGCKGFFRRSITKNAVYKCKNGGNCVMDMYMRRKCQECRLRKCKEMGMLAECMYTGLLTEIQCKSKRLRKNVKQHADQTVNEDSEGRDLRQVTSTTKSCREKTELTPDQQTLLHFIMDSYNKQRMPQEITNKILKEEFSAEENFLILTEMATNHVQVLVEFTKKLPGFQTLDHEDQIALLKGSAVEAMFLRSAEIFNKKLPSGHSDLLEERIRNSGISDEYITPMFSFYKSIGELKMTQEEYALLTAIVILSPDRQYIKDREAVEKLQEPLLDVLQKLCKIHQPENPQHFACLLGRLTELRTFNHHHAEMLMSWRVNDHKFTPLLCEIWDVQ
Chain of Hepatocyte nuclear factor 3-beta (Homo sapiens) (Q9Y261 whole entry, looked up): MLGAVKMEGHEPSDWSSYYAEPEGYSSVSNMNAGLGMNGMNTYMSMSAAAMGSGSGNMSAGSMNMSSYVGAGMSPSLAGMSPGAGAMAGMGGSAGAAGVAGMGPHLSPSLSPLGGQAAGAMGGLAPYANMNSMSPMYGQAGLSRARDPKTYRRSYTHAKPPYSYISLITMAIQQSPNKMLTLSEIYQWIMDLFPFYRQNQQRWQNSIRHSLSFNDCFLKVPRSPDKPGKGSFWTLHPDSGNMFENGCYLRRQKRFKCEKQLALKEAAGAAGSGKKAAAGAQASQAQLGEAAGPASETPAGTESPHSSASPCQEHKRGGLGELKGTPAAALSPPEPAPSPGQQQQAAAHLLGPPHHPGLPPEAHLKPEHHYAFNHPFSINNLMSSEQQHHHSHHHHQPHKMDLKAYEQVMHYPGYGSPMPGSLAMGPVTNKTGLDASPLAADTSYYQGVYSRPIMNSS

As for `COc1ccc(OC)c(C=O)c1`, the compound was called inactive in test [1], in test [2], in test [3], in [4], in test [5] and in [6]. The outcome in test [7], in test [8], in test [9] and in test [10] was inactive.

Turning to `Cc1cc(=O)[nH]o1`, the result in test [1], in test [2], in test [3], in test [4], in test [5] and in test [6] was inactive. Further, the compound was called inactive in test [7], in [8] and in [10].

By AC50 is commonly meant the concentration giving half of the maximal activity seen. Turning to `C[C@]12CC[C@H](O)CC1=CC[C@@H]1[C@@H]2CC[C@]2(C)C(=O)CC[C@@H]12`, the compound was called inactive in test [1], in [2], in test [4], in test [5], in [6] and in test [7]. Also, the compound was called inactive in test [8] and in [10]. The AC50 in test [3] was 0.987 µM (active).

As to `O=C(c1ccccc1)C(Cl)Cl`, the results for the AC50 in test [1], in [6] and in test [9] were 26.6 µM (active), 26.4 µM (active) and 5.81 µM (active), respectively. Further, the compound was classed as inactive in [2], in test [3], in test [4], in test [5], in test [7] and in [8]. Besides, the outcome in test [10] was inactive.

For `ClCc1cccnc1`, the AC50 was 58.6 µM (active) in test [1], 81.3 µM (active) in [4] and 72.5 µM (active) in test [10]. The compound was called inactive in test [2], in [3], in test [5], in [6], in test [7] and in test [8]. For the same compound, the compound was called inactive in [9].

Regarding `O=C(CCl)CCl`, the AC50 in [1] was 48.8 µM (active); in test [4], 39.1 µM (active); in test [6], 46.3 µM (active); in [10] it was 33.4 µM (active). Further, the result in test [2], in test [3], in [5], in test [7] and in test [8] was inactive.

Take `CCOP(=S)(OCC)Oc1nc(Cl)c(Cl)cc1Cl`: the result in test [1], in test [2], in test [4], in test [5], in test [6] and in test [7] was inactive. Moreover, the compound was classed as inactive in test [10]. Further, the AC50 in test [3] is 27.5 µM (active); in test [8] it was 71.9 µM (active); in test [9] it was 26.4 µM (active).

In the case of `COS(=O)(=O)c1ccc(C)cc1`, the outcome in test [1], in [2], in test [3], in [4], in [5] and in [6] was inactive. The call in [7], in [8], in test [9] and in test [10] was inactive.

Turning to `COP(=O)(OC)OC`, the outcome in test [1], in test [2], in test [3], in test [4], in test [5] and in [6] was inactive. For the same compound, the compound was called inactive in [7], in test [8], in test [9] and in test [10].

On to `NC(=S)Nc1ccccc1`, for which the result in test [1], in test [2], in [4], in test [5], in test [6] and in test [7] was inactive. Besides, the result in test [8], in test [9] and in test [10] was inactive. Also, the AC50 in test [3] was 39.2 µM (active).

For the compound `CCC[CH2][Sn]([Cl])([Cl])[Cl]`, the call in [1], in [2], in test [3], in test [4], in [5] and in test [6] was inactive. The compound was classed as inactive in [7], in [8], in test [9] and in [10].

For the compound `O=C(Cl)c1ccc(Cl)cc1`, the compound was called inactive in [1], in test [2], in test [3], in [4], in test [5] and in test [6]. The compound was called inactive in [7], in [8], in [9] and in [10].

As for `O=C(OC1CCCCC1)c1ccccc1C(=O)OC1CCCCC1`, the results for the AC50 in test [1], in [3] and in test [9] were 25.1 µM (active), 29.2 µM (active) and 28.9 µM (active), respectively. Further, the call in [2], in test [4], in [5], in test [6], in test [7] and in [8] was inactive. Besides, in [10], the outcome was inactive.

`Cl/C=C\C[N+]12CN3CN(CN(C3)C1)C2`: the result in test [1], in [2], in test [3], in test [4], in [5] and in [6] was inactive. The result in test [7], in [8] and in [10] was inactive. Moreover, the AC50 in [9] is 44.6 µM (active).

On to `CCCCOCCOC(C)=O`, for which the call in test [1], in test [2], in test [3], in test [4], in test [5] and in [6] was inactive. For the same compound, the outcome in test [7], in test [8], in [9] and in test [10] was inactive.

As to `CCC1(c2ccc(N)cc2)CCC(=O)NC1=O` (stereo unspecified), the result in test [1], in test [2], in test [3], in test [4], in [5] and in test [6] was inactive. Moreover, the result in test [7], in test [8], in [9] and in [10] was inactive.

For the compound `CC(C)(C)c1cc(O)ccc1O`, the AC50 in [1] was 120 µM (active). The result in [2], in test [3], in test [4], in test [5], in [6] and in [7] was inactive. For the same compound, the call in [8], in [9] and in [10] was inactive.

With `Oc1ccc(-c2ccccc2)cc1`, the AC50 is 68.5 µM (active) in test [1] and 2.15 µM (active) in test [3]. Besides, the call in test [2], in test [4], in test [5], in test [6], in [7] and in [8] was inactive. Also, the call in test [9] and in test [10] was inactive.

As to `CCOP(=S)(OCC)SCCS(=O)(=O)CC`, the outcome in [1], in test [2], in test [3], in test [4], in test [5] and in test [6] was inactive. Also, the outcome in [7], in test [8], in [9] and in test [10] was inactive.

As for `CCC(C)(C)c1ccc(O)c(C(C)(C)CC)c1`, the compound was called inactive in test [1], in test [2], in [3], in test [4], in test [5] and in test [6]. Also, the compound was classed as inactive in test [7], in [8] and in test [10]. Also, the AC50 in [9] was 5.81 µM (active).

With `Cn1sc(Cl)cc1=O`, the compound was called inactive in test [1], in test [2], in test [3], in test [4], in [5] and in [6]. Moreover, the call in test [7], in [8], in [9] and in test [10] was inactive.

Turning to `CC(=O)c1cc(C(C)(C)C)cc2c1CCC2(C)C`, the concentration at half-maximal activity (AC50) in test [1] is 37.9 µM (active); in test [5], 147 µM (active); in test [8], 143 µM (active); in test [10], 73.9 µM (active). Besides, the call in test [2], in test [3], in test [4], in [6] and in test [7] was inactive.

With `Nc1ccc(Cl)cc1C(=O)c1ccccc1`, the AC50 in test [1] is 26.3 µM (active). The compound was classed as inactive in test [2], in [3], in test [4], in test [5], in test [6] and in [7]. In addition, the compound was called inactive in [8], in test [9] and in [10].

With `C[C@@H](Oc1ccc(Cl)cc1Cl)C(=O)O`, the call in [1], in test [2], in test [3], in test [4], in test [5] and in test [6] was inactive. For the same compound, the compound was called inactive in [7], in test [8], in test [9] and in [10].
